{
  "source": "PubChem BioAssay (NCI)",
  "note": "About 83,000 compounds went through this panel and 20% of them were active in at least one assay; those are over-represented in the sample as a whole.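 In brief: 96-well plates, 48 h treatment, single concentration, percent growth endpoint.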 The source made the active and inactive calls. How the source made its calls: active means growth percent below 10; inactive means the rest.",
  "data": [
    {"system": "U251 CNS", "assay": "NCI-60 one-dose screen, 48 h (100 = growth as untreated, 0 = no growth, -100 = all killed)", "details": "10 µM unless noted", "values": [
      {"smiles": "OC(c1ccccc1)(c1ccccc1)c1ccccc1-c1ccccc1", "growth": "92.8% (inactive)"},
      {"smiles": "Clc1ccc(-c2nc(-c3c[nH]c4ncccc34)cs2)cc1", "growth": "16.2% [100 µM] (inactive)"},
      {"smiles": "CC(=O)c1cc(-c2ccccc2N)n(-c2ccc3c(c2)OCO3)c1C", "growth": "14.7% (inactive)"},
      {"smiles": "CC1O[C@@H]2C[C@@](O)([C@H]1O)n1c3ccccc3c3c4c(c5c6ccccc6n2c5c31)C(=O)NC4=O", "note": "(stereo not given in full)", "growth": "24.8% (inactive)"},
      {"smiles": "COC(=O)/C(CCC=C(C)C)=C1\\[C@@H](OC(C)=O)C[C@@]2(C)[C@H]1CC(=O)[C@H]1[C@@]3(C)CCC(N4CCCC4)[C@@H](C)[C@@H]3CC[C@@]12C", "note": "(stereo not given in full)", "growth": "101% (inactive)"},
      {"smiles": "CN(C)c1ccc(/C=C2/C=C(c3ccccc3)OC2=O)cc1", "growth": "108% (inactive)"},
      {"smiles": "COc1cc(-c2nc3occn3c2-c2ccnc(NCCCNS(=O)(=O)c3ccccc3)n2)ccc1F", "growth": "73.4% (inactive)"},
      {"smiles": "O=C(Nc1ccccc1)c1sc(-c2ccccc2)cc1O", "growth": "98.5% (inactive)"},
      {"smiles": "CCOC(=O)c1c2c(n3c1NCC3)-c1ccccc1C2=O", "growth": "101% (inactive)"},
      {"smiles": "C/C(=N\\Nc1nc(C)cs1)c1cc2ccccc2o1", "growth": "94% (inactive)"},
      {"smiles": "CCOC(=O)C1=C(c2ccccc2)N=c2s/c(=C/c3ccc(Br)cc3)c(=O)n2C1c1ccc(O)cc1", "note": "(stereo not given)", "growth": "81.1% (inactive)"},
      {"smiles": "COc1ccc(C2CC(c3ccc(Nc4nc(Nc5ccc(F)cc5)nc(Nc5ccc(F)cc5)n4)cc3)=NN2C(C)=O)cc1", "note": "(stereo not given)", "growth": "84.5% (inactive)"},
      {"smiles": "c1ccc2cc(Cn3c[n+](Cc4ccc5ccccc5c4)c4ccccc43)ccc2c1", "growth": "-90.3% (active)"},
      {"smiles": "CN1CCN(c2ccc3c(c2)nc(NNC(=O)c2cnccn2)c2cccn23)CC1", "growth": "32.2% (inactive)"},
      {"smiles": "Cc1cc(C)c(-c2c(O)c(Br)c(-c3c(C)cc(C)c(Br)c3C)c(O)c2Br)c(C)c1Br", "growth": "19.8% (inactive)"},
      {"smiles": "CCCCCCCCCCCCCCCCCCOc1ccccc1CC(=O)NCC[N+]1(C)CCOCC1", "growth": "10.1% (inactive)"},
      {"smiles": "O=C(/C=C/c1cccc(Cl)c1)c1cccc(OCCCCOc2cccc(C(=O)/C=C/c3cccc(Cl)c3)c2)c1", "growth": "68.7% (inactive)"},
      {"smiles": "Cc1ccc(-c2nc(C#N)c(S(=O)(=O)NCCO)o2)cc1", "growth": "74% (inactive)"},
      {"smiles": "NC(=O)c1ccc(NC(=O)c2oc3ccccc3c2-c2cnn(-c3ccccc3)c2)cc1", "growth": "-19.2% [50 µM] (active)"},
      {"smiles": "O=C(CBr)CN1C(=O)c2ccccc2C1=O", "growth": "101% (inactive)"},
      {"smiles": "CCN(CC)c1ccc(/C=C\\c2cc(C)c3cc(C)ccc3n2)cc1", "growth": "25.6% (inactive)"},
      {"smiles": "C=CCN=C(N)SCCCCCCSC(N)=NCC=C", "growth": "87.4% (inactive)"},
      {"smiles": "Clc1nn2c(Cn3cnc4c(NCc5ccccc5)ncnc43)nnc2c2ccccc12", "growth": "34.5% (inactive)"},
      {"smiles": "CCOC(=O)c1ccc2c(c1)c1c(C)c3ccncc3c(C)c1n2C", "growth": "0.292% (active)"},
      {"smiles": "CCCCCCCCn1ccc2cc(NC(=O)Cn3cc(CN4CCCCCC4)nn3)ccc21", "growth": "-43.6% (active)"},
      {"smiles": "N#CC(C#N)N=Nc1ccc(Cl)cc1Cl", "growth": "106% (inactive)"},
      {"smiles": "Brc1ccc(-c2cnc3nonc3n2)cc1", "growth": "92.5% (inactive)"},
      {"smiles": "COc1cccc(C(=O)OCC(O)C(=O)NC23CC4CC(CC(C4)C2)C3)c1", "note": "(stereo not given)", "growth": "94.1% (inactive)"},
      {"smiles": "O=C(Nc1cccc(NC(=O)C2CCCCC2)c1)c1ccccn1", "growth": "109% (inactive)"},
      {"smiles": "Cc1cc(C)cc(Nc2ccc([N+](=O)[O-])c(NCCN3CCOCC3)n2)c1", "growth": "20.8% (inactive)"},
      {"smiles": "O=C(Nc1cccnc1Nc1ccc(Cl)cc1)c1cn(Cc2ccc(F)cc2)nn1", "growth": "99% (inactive)"},
      {"smiles": "Cn1c(=O)c2c(c3ccccc31)OC(N)=C(C#N)C21C(=O)c2ccccc2C1=O", "growth": "101% (inactive)"},
      {"smiles": "COc1cccc(/C=C2\\COc3ccc(O)cc3C2=O)c1", "growth": "45.1% (inactive)"},
      {"smiles": "CCc1cccc(Sc2cc(C(=O)N3Cc4ccc(OCCN(C)C)cc4C3)ccc2O)c1", "growth": "54.9% (inactive)"},
      {"smiles": "C=C(CN1CC=CCC1)[C@@H]1CC[C@]2(CO)CC[C@]3(C)[C@H](CC[C@@H]4[C@@]5(C)CC[C@H](O)C(C)(C)[C@@H]5CC[C@]43C)[C@@H]12", "growth": "88.3% (inactive)"},
      {"smiles": "COc1ccc(/C(C)=C(\\c2ccc(Cl)cc2)c2ccc(OCCN3CCCC3)cc2)cc1", "growth": "19.4% (inactive)"},
      {"smiles": "CC/C(Cc1ccccc1)=C(\\c1ccc(OCCN2CCCCCC2)cc1)c1ccc(OC(=O)NCc2ccccc2)cc1", "growth": "49.6% (inactive)"},
      {"smiles": "N=c1sc(Cc2cc(Cl)ccc2Cl)cn1CC(=O)c1ccccc1", "growth": "40.4% (inactive)"},
      {"smiles": "Cc1cc(C(=O)Nc2cc(Nc3ncccc3-c3ncnc4nc[nH]c34)ccc2F)cc(C(F)(F)F)c1", "growth": "57.3% (inactive)"},
      {"smiles": "C[C@@H]1O[C@@H](O[C@@H]2C[C@H](c3ccc4c(c3O)C(=O)C3=C(C4=O)[C@@]4(O)C(=O)C[C@](C)(O)C[C@@]4(O)C=C3)O[C@H](C)[C@H]2O)C[C@H](O)[C@@H]1O", "growth": "97.5% (inactive)"}
    ]},
    {"system": "PC-3 prostate", "assay": "NCI-60 one-dose screen, 48 h (100 = growth as untreated, 0 = no growth, -100 = all killed)", "details": "10 µM unless noted", "values": [
      {"smiles": "OC(c1ccccc1)(c1ccccc1)c1ccccc1-c1ccccc1", "growth": "86% (inactive)"},
      {"smiles": "Clc1ccc(-c2nc(-c3c[nH]c4ncccc34)cs2)cc1", "growth": "43.9% [100 µM] (inactive)"},
      {"smiles": "CC(=O)c1cc(-c2ccccc2N)n(-c2ccc3c(c2)OCO3)c1C", "growth": "30.1% (inactive)"},
      {"smiles": "CC1O[C@@H]2C[C@@](O)([C@H]1O)n1c3ccccc3c3c4c(c5c6ccccc6n2c5c31)C(=O)NC4=O", "note": "(stereo not given in full)", "growth": "41.2% (inactive)"},
      {"smiles": "COC(=O)/C(CCC=C(C)C)=C1\\[C@@H](OC(C)=O)C[C@@]2(C)[C@H]1CC(=O)[C@H]1[C@@]3(C)CCC(N4CCCC4)[C@@H](C)[C@@H]3CC[C@@]12C", "note": "(stereo not given in full)", "growth": "89.1% (inactive)"},
      {"smiles": "CN(C)c1ccc(/C=C2/C=C(c3ccccc3)OC2=O)cc1", "growth": "96.9% (inactive)"},
      {"smiles": "COc1cc(-c2nc3occn3c2-c2ccnc(NCCCNS(=O)(=O)c3ccccc3)n2)ccc1F", "growth": "22.2% (inactive)"},
      {"smiles": "O=C(Nc1ccccc1)c1sc(-c2ccccc2)cc1O", "growth": "95.2% (inactive)"},
      {"smiles": "CCOC(=O)c1c2c(n3c1NCC3)-c1ccccc1C2=O", "growth": "91.1% (inactive)"},
      {"smiles": "C/C(=N\\Nc1nc(C)cs1)c1cc2ccccc2o1", "growth": "70.2% (inactive)"},
      {"smiles": "CCOC(=O)C1=C(c2ccccc2)N=c2s/c(=C/c3ccc(Br)cc3)c(=O)n2C1c1ccc(O)cc1", "note": "(stereo not given)", "growth": "64.1% (inactive)"},
      {"smiles": "COc1ccc(C2CC(c3ccc(Nc4nc(Nc5ccc(F)cc5)nc(Nc5ccc(F)cc5)n4)cc3)=NN2C(C)=O)cc1", "note": "(stereo not given)", "growth": "68.8% (inactive)"},
      {"smiles": "c1ccc2cc(Cn3c[n+](Cc4ccc5ccccc5c4)c4ccccc43)ccc2c1", "growth": "-19.4% (active)"},
      {"smiles": "CN1CCN(c2ccc3c(c2)nc(NNC(=O)c2cnccn2)c2cccn23)CC1", "growth": "47.3% (inactive)"},
      {"smiles": "Cc1cc(C)c(-c2c(O)c(Br)c(-c3c(C)cc(C)c(Br)c3C)c(O)c2Br)c(C)c1Br", "growth": "27.7% (inactive)"},
      {"smiles": "CCCCCCCCCCCCCCCCCCOc1ccccc1CC(=O)NCC[N+]1(C)CCOCC1", "growth": "-46.4% (active)"},
      {"smiles": "O=C(/C=C/c1cccc(Cl)c1)c1cccc(OCCCCOc2cccc(C(=O)/C=C/c3cccc(Cl)c3)c2)c1", "growth": "92.2% (inactive)"},
      {"smiles": "Cc1ccc(-c2nc(C#N)c(S(=O)(=O)NCCO)o2)cc1", "growth": "61.7% (inactive)"},
      {"smiles": "NC(=O)c1ccc(NC(=O)c2oc3ccccc3c2-c2cnn(-c3ccccc3)c2)cc1", "growth": "6.29% [50 µM] (active)"},
      {"smiles": "O=C(CBr)CN1C(=O)c2ccccc2C1=O", "growth": "102% (inactive)"},
      {"smiles": "CCN(CC)c1ccc(/C=C\\c2cc(C)c3cc(C)ccc3n2)cc1", "growth": "23.1% (inactive)"},
      {"smiles": "C=CCN=C(N)SCCCCCCSC(N)=NCC=C", "growth": "68.5% (inactive)"},
      {"smiles": "Clc1nn2c(Cn3cnc4c(NCc5ccccc5)ncnc43)nnc2c2ccccc12", "growth": "42% (inactive)"},
      {"smiles": "CCOC(=O)c1ccc2c(c1)c1c(C)c3ccncc3c(C)c1n2C", "growth": "10.8% (inactive)"},
      {"smiles": "CCCCCCCCn1ccc2cc(NC(=O)Cn3cc(CN4CCCCCC4)nn3)ccc21", "growth": "40% (inactive)"},
      {"smiles": "N#CC(C#N)N=Nc1ccc(Cl)cc1Cl", "growth": "78.7% (inactive)"},
      {"smiles": "Brc1ccc(-c2cnc3nonc3n2)cc1", "growth": "57.1% (inactive)"},
      {"smiles": "COc1cccc(C(=O)OCC(O)C(=O)NC23CC4CC(CC(C4)C2)C3)c1", "note": "(stereo not given)", "growth": "93.3% (inactive)"},
      {"smiles": "O=C(Nc1cccc(NC(=O)C2CCCCC2)c1)c1ccccn1", "growth": "104% (inactive)"},
      {"smiles": "Cc1cc(C)cc(Nc2ccc([N+](=O)[O-])c(NCCN3CCOCC3)n2)c1", "growth": "17.2% (inactive)"},
      {"smiles": "O=C(Nc1cccnc1Nc1ccc(Cl)cc1)c1cn(Cc2ccc(F)cc2)nn1", "growth": "94.5% (inactive)"},
      {"smiles": "Cn1c(=O)c2c(c3ccccc31)OC(N)=C(C#N)C21C(=O)c2ccccc2C1=O", "growth": "80.8% (inactive)"},
      {"smiles": "COc1cccc(/C=C2\\COc3ccc(O)cc3C2=O)c1", "growth": "76.8% (inactive)"},
      {"smiles": "CCc1cccc(Sc2cc(C(=O)N3Cc4ccc(OCCN(C)C)cc4C3)ccc2O)c1", "growth": "54.6% (inactive)"},
      {"smiles": "C=C(CN1CC=CCC1)[C@@H]1CC[C@]2(CO)CC[C@]3(C)[C@H](CC[C@@H]4[C@@]5(C)CC[C@H](O)C(C)(C)[C@@H]5CC[C@]43C)[C@@H]12", "growth": "77.5% (inactive)"},
      {"smiles": "COc1ccc(/C(C)=C(\\c2ccc(Cl)cc2)c2ccc(OCCN3CCCC3)cc2)cc1", "growth": "32.7% (inactive)"},
      {"smiles": "CC/C(Cc1ccccc1)=C(\\c1ccc(OCCN2CCCCCC2)cc1)c1ccc(OC(=O)NCc2ccccc2)cc1", "growth": "54.8% (inactive)"},
      {"smiles": "N=c1sc(Cc2cc(Cl)ccc2Cl)cn1CC(=O)c1ccccc1", "growth": "62.5% (inactive)"},
      {"smiles": "Cc1cc(C(=O)Nc2cc(Nc3ncccc3-c3ncnc4nc[nH]c34)ccc2F)cc(C(F)(F)F)c1", "growth": "72.2% (inactive)"},
      {"smiles": "C[C@@H]1O[C@@H](O[C@@H]2C[C@H](c3ccc4c(c3O)C(=O)C3=C(C4=O)[C@@]4(O)C(=O)C[C@](C)(O)C[C@@]4(O)C=C3)O[C@H](C)[C@H]2O)C[C@H](O)[C@@H]1O", "growth": "90.5% (inactive)"}
    ]}
  ]
}
